# Among all 420,000 compounds or so, about 64,000 (15%) were called active. Inconclusive results (about 27%) are left out. Calls follow the shape of the dose curve; as a rule, active = well fitted inhibition curve with a large enough effect; inconclusive = small, poorly fitted or top-dose-only effect; inactive = flat fitted curve, though single readings scatter. Only a sample is shown. A call without a number means that no potency is given here.
# Assay: qHTS for Inhibitors of human tyrosyl-DNA phosphodiesterase 1 (TDP1): qHTS in cells in absence of CPT; also: nearly all actives have a fitted effect of over 55% in size
# Settings: DT40 Tdp1-/- hTDP1 cells, no CPT, ATP luminescence, 48 h; activity change, negative = growth inhibition: at 46.2 µM (top of the series)
# How it was run: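 No-CPT arm: Tdp1-/-;hTDP1 DT40 cells (400/well) plus compounds, incubated ≥48 hr at 37 °C. Readout CellTiter-Glo luminescence.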
# Potency is read from the fitted curve at half-maximal effect.
row,Structure (SMILES),Potency
1,COc1ccc2c(C)c(CCC(=O)NC3CC3)c(=O)oc2c1C,16.4 µM (active)
2,COc1cc(C(=O)Nc2cc(C(F)(F)F)ccc2N2CCOCC2)ccc1O,inactive
3,O=C(Nc1ccncc1)c1ccc([N+](=O)[O-])cc1Cl,inactive
4,CCC1(C)Cc2c(sc3[nH]c(=S)n(Cc4ccccc4)c(=O)c23)CO1 (stereo not given),18.4 µM (active)
5,CCS(=O)(=O)N1CCN(C(=O)c2cccs2)CC1,inactive
6,CC(Sc1nc(-c2ccccc2)cc(C(F)(F)F)n1)C(=O)Nc1ccc2c(c1)OCO2 (stereo not given),inactive
7,C=CCn1c(N)c(S(=O)(=O)c2cccs2)c2nc3ccccc3nc21,inactive
8,CSCCC(Nc1nc2ccccc2s1)C(=O)O (stereo not given),inactive
9,CC(C)CNS(=O)(=O)c1ccc(OCC(=O)Nc2ccc3c(c2)OCO3)c(Cl)c1,inactive
10,CC(=O)c1ccc(NC(=O)CSC(=S)N2CCCC2)cc1,inactive
11,CCOc1ccc(NC(=O)CC2NCCNC2=O)cc1 (stereo not given),inactive
12,Cc1cc(-c2ccc(/C=N/n3cnnc3)o2)c([N+](=O)[O-])cc1C,inactive
13,Cc1ccc(S(=O)(=O)N[C@@H](Cc2ccccc2)C(=O)N2CCC(C(=O)N[C@H](C(=O)O)C(C)O)CC2)cc1 (stereo not given in full),inactive
14,COc1ccc(N2CCN(C(=O)c3c(C)oc4nc(C)nc(N5CCCC5)c34)CC2)cc1,inactive
15,Fc1ccc2nc(-c3ccccc3)nc(SCc3nnc(-c4ccccc4)o3)c2c1,23.1 µM (active)
16,Cc1nc2ccccc2n1CC(=O)N/N=C/c1cccnc1,inactive
17,Cc1cccn2c(=O)c3cc(C(=O)NCCN4CCOCC4)c(=N)n(Cc4cccnc4)c3nc12,8.2 µM (active)
18,O=C1CCCC(O)=C1N=Nc1ccc2ncsc2c1,inactive
19,Nc1ncnc2c1cnn2C1CC(O)C(CO)O1 (stereo not given),inactive
20,O=C1NC(c2cccc(Cl)c2)Nc2ccccc21 (stereo not given),16.4 µM (active)
21,COc1cccc(NC(=O)CN(C)C(=O)CSC(=S)N2CCCC2)c1,inactive
22,O=C(Nc1ccc(S(=O)(=O)Nc2nccs2)cc1)c1cccc(S(=O)(=O)N2CCOCC2)c1,inactive

row,Structure (SMILES),Potency
1,CC/S(CC1CC1(Cl)Cl)=N\S(=O)(=O)c1ccc(C)cc1 (stereo not given),inactive
2,COc1ccc2[nH]cc(CCNc3ncnc4ccc(-c5ccc(C(=O)N(C)C)cc5)cc34)c2c1,9.2 µM (active)
3,CCCCOc1ccc(CON(C(C)=O)C(C)=O)cc1Cl,inactive
4,O=C1C(=O)N(CCN2CCOCC2)C(c2ccccn2)/C1=C(/O)c1ccc(Cl)cc1 (stereo not given),inactive
5,C=CCNc1nnc(C)c2ccccc12,inactive
6,Cc1ccc2nc(-c3ccncc3)cc(C(=O)Nc3ccc(OC(F)F)cc3)c2c1,9.2 µM (active)
7,CC(C)=CC1C(C(=O)O)C1(C)C (stereo not given),inactive
8,COc1ccccc1OCC(=O)Nc1nnc2n1CCS2,inactive
9,CC1(C(=O)NS(=O)(=O)c2cccc(OC(F)F)c2)CCN1C(=O)COc1ccc(Cl)cc1 (stereo not given),inactive
10,O=C(CCC1CCCC1)N=C1SC2CS(=O)(=O)CC2N1Cc1ccccc1 (stereo not given),inactive
11,COc1ccc(/C=N/N=C2/C(=O)Nc3ccccc32)cc1O,inactive
12,COc1ccccc1C(=O)NCCC(=O)NN1C(=O)NC2(CCCCC2)C1=O,inactive
13,Nc1nc2c(ncn2[C@@H]2O[C@H](CNCc3ccc(OCCCN4CCOCC4)cc3)[C@@H](O)[C@H]2O)c(=O)[nH]1,inactive
14,O=C(CSc1nnc(-c2ccncc2)n1-c1ccccc1)Nc1ccc(Cl)c(Cl)c1,inactive
15,COc1ccccc1C(C)NC(=O)Cc1ccsc1 (stereo not given),inactive
16,O=C(O)CC/C(=C\c1cc2c(cc1Br)OCO2)c1nc2ccccc2s1,inactive
17,COc1ccc(C2CC(c3cccs3)=NN2c2ccc(F)cc2)cc1OC (stereo not given),inactive
18,COc1cccc2c1cc1c(=O)n(CC(=O)N3CCN(c4cccc(Cl)c4)CC3)nc(C)n12,inactive
19,Cc1cc(C(=O)CSc2nc(N)cc(=O)[nH]2)c(C)n1Cc1ccco1,0.82 µM (active)
20,CCN1CCN(CCCNC(=O)c2ccc3c(c2)sc2nc(-c4ccc(OC)cc4)cn23)CC1,1.3 µM (active)
21,Cc1cc(C(=O)COC(=O)c2cccs2)c(C)n1-c1c(C)n(C)n(-c2ccccc2)c1=O,inactive
22,O=C1c2ccccc2C(Nc2ccc3c(c2)OCCO3)N1Cc1ccco1 (stereo not given),14.6 µM (active)

row,Structure (SMILES),Potency
1,CS(=O)(=O)c1ccc2nc(NC(=O)C3C4C=CC(C4)C3C(=O)O)sc2c1 (stereo not given),inactive
2,NNc1nnc(NN)c2ccccc12,inactive
3,CN(c1ccccc1)S(=O)(=O)c1ccc2[nH]c(=O)[nH]c2c1,inactive
4,CC1=CC=CN2C1=NC(=O)CC2(C)C(=O)N(CC(=O)NC1CCCC1)c1ccccc1C (stereo not given),inactive
5,CCCCn1c(N)c(N(CCOC)C(=O)CSCC(=O)Nc2cccc(C)c2)c(=O)[nH]c1=O,inactive
6,CC(C)(C)OC(=O)N1CCN(C(=O)c2[nH]c(C(F)(F)F)nc2-c2ccccc2)CC1,inactive
7,O=C(Nc1nnc(CCc2ccccc2)s1)C1CCCO1 (stereo not given),inactive
8,CCc1c(C)sc(NC(=O)C2c3ccccc3Oc3ccccc32)c1C(=O)OC(C)C,inactive
9,Cc1ccc(/C=N/NC(=O)CNC(=O)COc2ccccc2)o1,inactive
10,COc1ccc2c(c1)c(=O)c(S(=O)(=O)c1ccc(F)cc1)cn2CC(=O)Nc1ccc(C)cc1C,inactive
11,CCNC(=O)COc1cc(C)c(Br)c(C)c1,inactive
12,CCCCNC(=O)CCn1c(=O)c2ccccc2n(Cc2cc(C)ccc2C)c1=O,inactive
13,Cn1c2ccccc2n2c(=O)c(=O)n(CC(=O)c3ccc(F)cc3)nc12,inactive
14,Cc1cc(S(=O)(=O)NCC(C)C)ccc1OCC(=O)NC1CC1,inactive
15,COCCCNC(=O)C1CCN(c2ccc(N3CCOCC3)nn2)CC1,inactive
16,CCCN1CCN(CCCNC(=O)Cn2nc(CC)n3c(cc4occc43)c2=O)CC1,inactive
17,CC1(C)O[C@@H]2CC3C4C[C@H](F)C5=CC(=O)C=CC5(C)C4C(O)CC3(C)[C@]2(C(=O)CO)O1 (stereo not given in full),inactive
18,O=C(CNC(=O)OCc1ccccc1)Oc1cc2oc(=O)cc(-c3ccccc3)c2cc1Cl,8.2 µM (active)
19,O=[N+]([O-])c1ccc(N2CCN(c3ccc(O)cc3)CC2)c(Cl)c1,13 µM (active)
20,O=S(=O)(NCc1cccnc1)c1ccc(Br)s1,inactive
21,Cc1cccc(/C=N/NC(=O)CNc2cccc3ccccc23)n1,13 µM (active)

# Source: PubChem BioAssay AID686978 (National Center for Advancing Translational Sciences (NCATS), 2013)
